The results in this text go back to PubChem BioAssay (NCATS).

SMILES strings stand for the structures. Values joined by “and” are separate entries in the source; they are usually repeats but may differ in a detail not shown here. Equal entries are not always repeated. Inconclusive results are not listed. More than one record can exist for a structure, and the calls need not agree. Values without a mark were called inactive. Active and inactive are the calls of the source. Calls come from the whole dose curve; as a rule, active = well fitted cell-killing curve with a large enough effect in the repeat runs; inconclusive = weak or mixed curves; inactive = flat fitted curve, though single readings scatter.
% is set by controls: 0 for no effect and ±100 for the full control effect; potency is the fitted concentration of half-maximal effect.

A short description of the assay: qHTS assay for small molecule agonists of the antioxidant response element (ARE) signaling pathway measured by Nrf2-dependant transcriptional activity - cell viability counter screen (AID 720653). The following applies: ARE-bla HepG2 viability, CellTiter-Glo ATP luminescence, 16 h; max response: hits give low values. From the text: National Center for Advancing Translational Sciences [NCATS] NIH Chemical Genomics Center [NCGC] U.S. Environmental Protection Agency [EPA] National Institutes of Environmental Health Sciences [NIEHS] National Toxicology Program [NTP] Assay Overview: Oxidative stress has been implicated in the pathogenesis of a variety of diseases ranging from cancer to neurodegeneration. The antioxidant response element (ARE) signaling pathway plays an important role in the amelioration of oxidative stress. The CellSensor ARE-bla HepG2 cell line (Invitrogen) can be used for analyzing the Nrf2/antioxidant response signaling pathway. Nrf2 (NF-E2-related factor 2) and Nrf1 are transcription factors that bind to AREs and activate these genes. The CellSensor ARE-bla HepG2 cell line contains a beta-lactamase reporter gene under control of the Antioxidant Response Element (ARE) stably integrated into HepG2 cells. The activation of the report gene under culture conditions can be detected by fluorescence intensity. The cytotoxicity of the compounds against the ARE-bla HepG2 cell line was quantified by measuring the intracellular ATP content.
Assay Protocol Summary: ARE-bla HepG2 cells were dispensed at 2,000 cells/5 ul/well in 1536-well black wall/clear bottom plates using a Multidrop Combi (ThermoFisher Scientific, Waltham, MA) dispenser. After the assay plates were incubated at 37C/5% CO2 for 5 hrs, 23 nL of compounds dissolved in DMSO, positive controls or DMSO only was transferred to the assay plate by a pintool work station (Kalypsys, San Diego, CA). The plates were incubated at 37C/5% CO2 for 16 hrs. After 1 uL of LiveBLAzer B/G FRET substrate was added using a Flying Reagent Dispenser (FRD) (Aurora Discovery, San Diego, CA), the assay plates were incubated at room temperature for 2 hrs. The fluorescence intensity was measured by an Envision (PerkinElmer, Shelton, CT) plate reader. Cell viability using CellTiter Glo viability assay (Promega, Madison, WI) was also measured by adding 4 ul/well of CellTiter-Glo reagent into the same assay plate using a FRD. After 30 min incubation at room temperature, the luminescence intensity in the plates was measured using a ViewLux (PerkinElmer) plate reader.
`Cc1cc(C2CC2)nc(Nc2ccccc2)n1`: the max response is 0.0652%.

For the compound `CCC(C)(CC)c1cc(NC(=O)c2c(OC)cccc2OC)on1`, the max response is 10.3%.

In the case of `CC(C)[C@H](C(=O)O[C@H](C#N)c1cccc(Oc2ccccc2)c1)c1ccc(Cl)cc1`, the max response was 6.41%.

Consider `O=C(O)C(F)(F)C(F)(F)C(F)(F)C(F)(F)C(F)(F)C(F)(F)C(F)(F)C(F)(F)F`, for which the max response was 4.68% and -1.78%.

For the compound `Brc1ccc(Br)cc1`, the max response was -4.46%.

As for `COc1ccc(C(O)(c2cncnc2)C2CC2)cc1` (stereo not given), the max response is -13.4%.

Consider `CCOP(=S)(OCC)SCn1c(=O)oc2cc(Cl)ccc21`, for which the max response was -8.7%.

On to `CCOP(=O)(OCC)SCSC(C)(C)C`, for which the max response was 4.97%.

For the compound `CCC[CH2][Sn]([CH2]CCC)[CH2]CCC`, the Potency is 15.8 µM (active).

In the case of `CNC(=O)N(C)c1nc2ccccc2s1`, the max response was -8.17%.

Consider `O=[N+]([O-])Nc1nccn1Cc1ccc(Cl)nc1`, for which the max response is -10.2%.

`CC(C)CC(C)Nc1ccc(Nc2ccccc2)cc1` (stereo not given): the max response was -3.35%.

Regarding `CC(C)(C)C(O)/C(=C\c1ccc(Cl)cc1Cl)n1cncn1` (stereo not given), the max response was -10.7%.

On to `CCSCc1ccccc1OC(=O)NC`, for which the max response was -3.42%.

With `CCC(CC)Nc1c([N+](=O)[O-])cc(C)c(C)c1[N+](=O)[O-]`, the max response is -7.95%.

In the case of `CC1=C(C(=O)Nc2ccccc2)S(=O)(=O)CCO1`, the max response was -1.32%.

On to `C[Si](Cn1cncn1)(c1ccc(F)cc1)c1ccc(F)cc1`, for which the max response is -21.1%.

As to `CCC(C)c1ccc(O)cc1` (stereo not given), the max response is -2.59%.

Turning to `CCOc1cc(Oc2ccc(C(F)(F)F)cc2Cl)ccc1[N+](=O)[O-]`, the max response was -9.09%.

As to `CC(C)NC(=O)N1CC(=O)N(c2cc(Cl)cc(Cl)c2)C1=O`, the max response is 1.07%.

Turning to `Fc1ccc(Oc2ccnc3cc(Cl)cc(Cl)c23)cc1`, the max response was -31.6%.

On to `COP(=S)(OC)Oc1nc(Cl)c(Cl)cc1Cl`, for which the max response is -2.62%.

As for `CCCCC(C#N)(Cn1cncn1)c1ccc(Cl)cc1` (stereo not given), the max response was 0.943% and -1.27%.

In the case of `C#CC(C)(C)NC(=O)c1cc(Cl)cc(Cl)c1`, the max response was 4.89%.

Take `N#CC(CCc1ccc(Cl)cc1)(Cn1cncn1)c1ccccc1` (stereo not given): the max response is -21.6%.

Turning to `O=C1C2(Cl)C3(Cl)C4(Cl)C(Cl)(Cl)C5(Cl)C3(Cl)C1(Cl)C5(Cl)C24Cl` (stereo not given), the Potency is 50.1 µM (active) and the max response was 5.47%.

Consider `CNC(=O)Oc1ccc(N(C)C)c(C)c1`, for which the max response was 5.88%.

Consider `FC(F)(F)c1ccc(Cl)cc1`, for which the max response is 7.1% and -8.38%.

With `Clc1ccccc1-c1nnc(-c2ccccc2Cl)nn1`, the max response is -3%.

Turning to `O=[N+]([O-])c1ccccc1Cl`, the max response is 10.4% and -3.52%.

With `Oc1c(Cl)cc(Cl)cc1Cl`, the max response is -6.96% and -8.43%.

For the compound `COC(=O)/C=C(\C)OP(=O)(OC)OC`, the max response is 12.7%.

Consider `CC(C)N(C(=O)COc1nnc(C(F)(F)F)s1)c1ccc(F)cc1`, for which the max response is -9%.

Take `CC1CCCCC1NC(=O)Nc1ccccc1` (stereo not given): the max response was -4.51%.

Regarding `COP(=O)(OC)OC(Br)C(Cl)(Cl)Br` (stereo not given), the max response is -24%.

With `Clc1ccc([C@@]2(Cn3cncn3)C[C@H](Br)CO2)c(Cl)c1`, the max response is -1.58%.

As for `CCOP(=O)(OCC)SCCSCC`, the max response is 12.9%.

`NS(=O)(=O)C(F)(F)C(F)(F)C(F)(F)C(F)(F)C(F)(F)C(F)(F)C(F)(F)C(F)(F)F`: the max response was -2.62%.

On to `C=CCOC(=O)C(C)(C)OC(=O)c1cc(-n2c(=O)cc(C(F)(F)F)n(C)c2=O)ccc1Cl`, for which the max response is -16.6%.
